Measured values: PubChem BioAssay (Tox21)
Records with an inconclusive call do not appear. Active and inactive are the calls of the source. Unless noted, the call rests on the fitted dose curve; in most records, active means well fitted curve in the direction sought with a large enough effect in the repeat runs; inconclusive means weak or mixed curves; inactive means no such curve, though single readings can be large; an effect the other way counts as inactive or inconclusive.

How the values were obtained:
[1] = qHTS assay to identify small molecule agonists of the vitamin D receptor (VDR) signaling pathway - cell viability counter screen (AID 743224); further: series mostly up to about 63 µM; nearly all actives have a fitted effect of over 50% in size
Summary of the method: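 VDR-bla cell line, quantitative HTS format; 16 h compound incubation (37C, 5% CO2); ATP-based CellTiter-Glo luminescence measured in the reporter assay wells.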

[2] = qHTS assay to identify small molecule agonists of the NFkB signaling pathway (AID 1159509; active means well fitted curve in the direction sought with a large enough effect in the signal ratio in the repeat runs, not every such curve was filed as active; the % refers to the signal ratio; further: series mostly up to about 61 µM)
Summary of the method: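 ME-180 NFkB-bla, 2,000 cells/well, overnight plating; cpd pinned in DMSO, 5 h 37 C; B/G FRET substrate 1.5 h RT; ex 405, em 460/530 nm.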

[3] = qHTS assay to identify small molecule agonists of the NFkB signaling pathway - cell viability counter screen (AID 1159515; calls by dose curve; further: series mostly up to about 61 µM; nearly all actives have a fitted effect of over 55% in size)
Summary of the method: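 Viability in NFkB-bla ME-180 cells was measured by CellTiter-Glo luminescence, 30 min room temperature, in wells already treated 5 hr with compounds and read for reporter FRET.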

[4] = qHTS assay to identify small molecule agonists of the endoplasmic reticulum stress response signaling pathway (AID 1159516; active means well fitted activation curve with a large enough effect in the signal ratio in the repeat runs, not every such curve was filed as active; the % refers to the signal ratio)
Summary of the method: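 ER stress element reporter (bla) in HeLa. 1,500 cells/well, overnight attachment; 5 hr compound; 2 hr RT substrate; dual-emission fluorescence.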

[5] = qHTS assay to identify small molecule agonists of the endoplasmic reticulum stress response signaling pathway - cell viability counter screen (AID 1159517; calls by dose curve;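 further: HeLa cells carrying an ER stress response element beta-lactamase reporter; series mostly up to about 61 µM; nearly all actives have a fitted effect of over 50% in size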)
Summary of the method: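 CellTiter-Glo was added to wells already read for beta-lactamase FRET, and luminescence was recorded 30 min later. Cells: ESRE-bla HeLa, 1,500 per well, compound exposure 5 hr at 37 C.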

[6] = qHTS assay to identify small molecule antagonists of the retinoid-related orphan receptor gamma (ROR-gamma) signaling pathway - cell viability counter screen (AID 1159520); further: nearly all actives have a fitted effect of over 50% in size
Summary of the method: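 Tet-on ROR gamma CHO cells (1,000/well) were plated 4 hr, given compounds in DMSO for 2 hr at 37 C, then induced with 1 uM final doxycycline for 16 hr. Viability was read as ATP by CellTiter-Glo luminescence after 30 min.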

[7] = biological target: Nuclear receptor ROR-gamma (Homo sapiens) (UniProt P51449); experiment: qHTS assay to identify small molecule antagonists of the retinoid-related orphan receptor gamma (ROR-gamma) signaling pathway (AID 1159521;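 further: CHO cells with doxycycline inducible ROR-gamma driving an RORE luciferase reporter; top concentration of the series differs between compounds; nearly all actives have a fitted effect of over 50% in size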)
Summary of the method: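 Tet-on ROR-gamma CHO cells with ROR response element-luciferase reporter; compounds added 2 hr before 1 uM doxycycline induction, then 16 hr at 37 C. Antagonism scored as decreased ONE-Glo luminescence.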

[8] = qHTS assay to identify small molecule agonists of the AP-1 signaling pathway - cell viability counter screen (AID 1159525; calls by dose curve; further: nearly all actives have a fitted effect of over 55% in size)
Summary of the method: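 ME-180 AP-1-bla, 2500 cells/well, Opti-MEM + 0.5% dialyzed FBS; overnight 37 °C; cpd 15-pt titration, 5 h 37 °C; CellTiter-Glo 30 min RT; luminescence read; normalised to TOAB and DMSO controls.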

[9] = qHTS assay to identify small molecule agonists of the AP-1 signaling pathway (AID 1159526; calls by dose curve)
[10] = biological target: Retinoic acid receptor RXR-alpha (Homo sapiens) (UniProt P19793); experiment: qHTS assay to identify small molecule agonists of the RXR signaling pathway (AID 1159527; calls by dose curve; further: nearly all actives have a fitted effect of over 35% in size)
Sequence of Retinoic acid receptor RXR-alpha (Homo sapiens) (P19793 whole entry, looked up): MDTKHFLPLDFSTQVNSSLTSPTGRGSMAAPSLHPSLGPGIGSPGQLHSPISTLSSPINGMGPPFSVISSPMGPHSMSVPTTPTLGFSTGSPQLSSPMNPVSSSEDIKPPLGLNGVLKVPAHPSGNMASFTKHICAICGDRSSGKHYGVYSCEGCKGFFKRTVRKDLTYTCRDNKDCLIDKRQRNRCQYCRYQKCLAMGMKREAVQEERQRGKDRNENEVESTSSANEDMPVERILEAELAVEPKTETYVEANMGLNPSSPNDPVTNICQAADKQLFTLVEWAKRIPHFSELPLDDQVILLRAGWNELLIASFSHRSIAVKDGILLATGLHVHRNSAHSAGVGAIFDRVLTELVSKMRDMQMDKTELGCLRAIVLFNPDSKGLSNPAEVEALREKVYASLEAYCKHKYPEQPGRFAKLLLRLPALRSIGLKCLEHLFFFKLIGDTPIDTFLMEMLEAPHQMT
Summary of the method: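 GeneBLAzer RXR-alpha-UAS-bla HEK 293T cells in 2% charcoal-stripped FBS medium were exposed to compounds for 16 hr at 37 C in agonist mode. Beta-lactamase reporter read as 460/530 nm FRET ratio after 2 hr substrate loading.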

[11] = qHTS assay to identify small molecule agonists of the RXR signaling pathway - cell viability counter screen (AID 1159529)
Summary of the method: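 RXR-alpha-UAS-bla HEK 293T cells in medium with 2% charcoal-stripped FBS were pre-incubated 5 hr, then compound-treated 16 hr at 37 C. Viability was read by CellTiter-Glo luminescence in the same wells as the beta-lactamase assay, with tetraoctyl ammonium bromide as positive control.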

[12] = qHTS assay to identify small molecule antagonists of the retinoid acid receptor (RAR) signaling pathway - cell viability counter screen (AID 1159551); further: nearly all actives have a fitted effect of over 35% in size
Summary of the method: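 Following overnight attachment, C3RL4 reporter cells received DMSO-dissolved compounds and then retinol (1 uM final). Six hours later at 37 C, ATP content was measured by CellTiter-Glo luminescence.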

[13] = qHTS assay to identify small molecule antagonists of the retinoic acid receptor (RAR) signaling pathway (AID 1159552; further: nearly all actives have a fitted effect of over 50% in size)
Summary of the method: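 Retinol signaling pathway inhibitors screened in C3RL4 RARE-luciferase reporter cells seeded overnight at 37 C, then compounds added with 1 uM (final) retinol as pathway substrate. After 6 hr at 37 C, luciferase luminescence read after 30 min at room temperature.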

[14] = qHTS assay to identify small molecule agonists of the retinoic acid receptor (RAR) signaling pathway (AID 1159553)
Summary of the method: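 Cell line C3RL4, RARE luciferase reporter. Treatment: compounds in DMSO, 6 hr, 37 C, 5% CO2, after overnight plating. Detection: luminescence, 30 min RT after reagent.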

[15] = qHTS assay to identify small molecule antagonists of the vitamin D receptor (VDR) signaling pathway - cell viability counter screen (AID 743225); further: nearly all actives have a fitted effect of over 50% in size
Summary of the method: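 VDR-UAS-bla HEK 293T cells were plated and incubated 4 h at 37C, then dosed with compound plus 3 nM (final) 1-alpha,25-dihydroxyvitamin D3 for 16 h. After the 2 h beta-lactamase read, viability in the same wells was read as CellTiter-Glo luminescence after 30 min at room temperature.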

[16] = qHTS assay to identify small molecule antagonists of the estrogen related receptor (ERR) signaling pathway - cell viability counter screen (AID 1224818);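 further: series mostly up to about 46 µM; viability measured after 17.5 h of compound exposure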
Summary of the method: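 Here, ERR cells are plated at 2,000 cells per well, allowed 6 h to attach, and treated with compounds in DMSO for 17.5 h at 37 C. CellTiter-Fluor is then added and fluorescence read after 30 min.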

[17] = qHTS assay to identify small molecule antagonists of the estrogen related receptor (ERR) signaling pathway (AID 1224819)
Summary of the method: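 LOPAC library screened for antagonism as reduced One-Glo luminescence in ERR reporter cells (2,000/well). Compounds were added after 6 h pre-incubation and left 18 h at 37C; reading followed a 30 min room-temperature reagent step.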

[18] = qHTS assay to identify small molecule agonists of the estrogen related receptor (ERR) signaling pathway (AID 1224820)
Summary of the method: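 Cells: ERR line from NTP, 2,000/well. Pre-incubation 6 h, 37 C/5% CO2. Compound (DMSO) pin transfer, 18 h 37 C. One-Glo, 30 min RT, luminescence.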

[19] = test system: estrogen-related receptor alpha (ERRalpha) with PGC-1alpha coactivator, human; experiment: qHTS assay to identify small molecule antagonists of the estrogen related receptor signaling pathway with the pleiotropic PPARgamma coactivator (PGC) (AID 1224821; calls by dose curve)
Summary of the method: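 Luminescent read-out (One-Glo, 30 min at room temperature) following 18 h treatment of PGC/ERR cells at 37 C with compounds delivered in DMSO. Cells had settled 6 h at 37 C/5% CO2 before dosing.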

[20] = qHTS assay to identify small molecule antagonists of the estrogen related receptor signaling pathway with the pleiotropic PPARgamma coactivator (PGC) cell viability counter screen (AID 1224822;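 further: series mostly up to about 46 µM; viability read after 17.5 h compound exposure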)
Summary of the method: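 qHTS format, DMSO compound stocks pin-transferred onto PGC/ERR cells 6 h after plating; 17.5 h exposure at 37 C, then CellTiter-Fluor fluorescence.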

Measured: Potency

OCCCC1CCCCC1
not listed: [15] | [16] | [17] | [18] | [19] | [20]
inactive: all other assays above

C[C@H](NC(CCc1ccccc1)C(=O)O)C(=O)N1CCC[C@H]1C(=O)O (stereo partly specified)
inactive: all assays above

CCN(CC)CCNC(=O)c1cc(S(C)(=O)=O)ccc1OC
not listed: [17] | [18] | [19]
inactive: all other assays above

CC(C)NCC(O)c1ccc(NS(C)(=O)=O)cc1 (stereo unspecified)
not listed: [15] | [17] | [18] | [19]
inactive: all other assays above

OC(CCN1CCCCC1)(c1ccccc1)C1CC2C=CC1C2 (stereo unspecified)
not listed: [1] | [17] | [18] | [19]
inactive: all other assays above

N=C(N)c1ccccc1
not listed: [15] | [17] | [18] | [19]
inactive: all other assays above

NS(=O)(=O)c1cc2c(cc1Cl)NC(C1CC3C=CC1C3)NS2(=O)=O (stereo unspecified)
not listed: [17] | [18] | [19]
inactive: all other assays above
